Our source for the outcome values is PubChem BioAssay.

Structures are written as SMILES. Results with a measured potency or affinity are listed apart. Active and inactive are the calls of the source. No rule for the calls is given here.

Sequence of Plasmodium falciparum protein kinase 6 (PK6, PF3D7_1337100) (Q8IDW1 1-305): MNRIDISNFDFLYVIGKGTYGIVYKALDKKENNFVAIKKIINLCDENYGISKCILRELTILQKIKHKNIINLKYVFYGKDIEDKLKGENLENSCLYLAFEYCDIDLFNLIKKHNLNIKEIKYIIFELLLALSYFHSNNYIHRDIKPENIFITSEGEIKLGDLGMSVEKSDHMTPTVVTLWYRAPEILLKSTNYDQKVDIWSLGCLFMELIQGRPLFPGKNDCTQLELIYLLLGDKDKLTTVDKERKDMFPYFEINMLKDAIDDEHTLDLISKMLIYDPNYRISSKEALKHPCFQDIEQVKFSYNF

The experiment addresses Plasmodium falciparum protein kinase 6 (PK6, PF3D7_1337100) (UniProt Q8IDW1). Description: PfPK6 kinase inhibitors, biochemical, TCAMS library (AID 1159586). The note with it: recombinant PfPK6, Kinase-Glo ATP depletion luminescence. On the technique in general: Kinase-Glo reads ATP consumption through a luciferase reaction.
On to `CC(CNC(=O)C(c1cc2ccccc2o1)N1CCN(C(c2ccccc2)c2ccccc2)CC1)c1ccccc1` (centres undefined), for which the outcome was inactive. Consider `Cn1cnc(CCNC(=O)c2ccc(-c3ccc(-c4nc5ccc(C(F)(F)F)cc5[nH]4)s3)cc2)c1`, for which the result was inactive. In the case of `CN1CCN(c2cc(-c3cccnc3)nc(-c3ccncc3)n2)CC1` it was “inactive”; in that of `COc1ccc2nccc([C@@H](O)CN3CC[C@H](NCc4ccc5c(n4)NC(=O)CS5)[C@H](F)C3)c2c1`, “inactive”; in that of `c1ccc(-c2cc(NCCNc3cc(-c4ccccc4)nc4ccccc34)c3ccccc3n2)cc1`, “inactive”. Consider `NC1=NC2(CCCCC2)N(OCC2CCCCC2)C(N)=N1`, for which the outcome was inactive.

For the molecule `O=C(Nc1ccc(OC2CCN(Cc3ccc(F)cc3)CC2)c(Cl)c1)c1ccoc1`, the result was inactive.

For `O=S(=O)(Nc1cccc(CCN2CCC(N3CCCCC3)CC2)c1)c1cccc(C(F)(F)F)c1`, the outcome was inactive. In the case of `Cc1c(C(=O)N2CCCC(C(F)(F)F)C2)sc2cccc(F)c12` (centres undefined) it was “inactive”. In the case of `CC(C)[C@H](NC(=O)c1ccc(O)c(-c2ccc(Cl)c(Cl)c2)c1)C(=O)NC1CCCCCC1` it was “inactive”; in that of `Cc1ccc(NC(=O)c2ccc3ncccc3c2)cc1OC1CCN(Cc2ccco2)C1` (centres undefined), “inactive”. In the case of `CCCCCN1CCCC(CNS(=O)(=O)c2ccc(C(=O)Nc3ccc(C(F)(F)F)cc3)cc2)C1` (centres undefined) it was “inactive”. As for `Cn1cncc1C(=O)Nc1cccc(-c2ccc(-c3nc4ccccc4[nH]3)s2)c1`, the outcome was inactive. In the case of `CCCCOc1ccc(N2C(N)=NC(N)=NC2(C)C)cc1` it was “inactive”; in that of `COc1ccc(NC(=O)Nc2cccc(-c3cccc(-c4nc5c(C)cccc5[nH]4)c3)c2)cc1`, “inactive”; in that of `O=C(Nc1cccc(-c2ccc(-c3nc4ccc(C(F)(F)F)cc4[nH]3)s2)c1)c1cnc[nH]1`, “inactive”. In the case of `COc1cccc2cc(C(=O)N[C@@H](CC(C)C)C(=O)N[C@H](/C=N/N3C(=O)CN(Cc4ccccc4)C3=O)CCc3ccccc3)oc12` it was “inactive”; in that of `CCOc1ccc(-c2nc(NC(=O)Cc3cccc(OC)c3)sc2C)cc1`, “inactive”. In the case of `Cc1ccc(C2CC(c3cccs3)=NN2C(=O)c2ccc(Br)o2)cc1` (centres undefined) it was “inactive”. As for `CNc1ccc(CNCc2ccc(-c3ccc(-c4nc5ccc(C(F)(F)F)cc5[nH]4)s3)cc2)cc1`, the result was inactive.

With `Cc1ccc([N+](=O)[O-])cc1NC(=O)N(CC(O)c1ccccc1)C1CCCCC1` (centres undefined), the outcome was inactive. As to `COc1ccc(CCN(C)CCOc2ccc(NC(=O)c3cc(SC)cc4c(=O)c5ccccc5[nH]c34)cc2)cc1OC`, the outcome was inactive.

On to `CC(C)C(C(=O)Nc1ccc(S(=O)(=O)N(C)C)cc1)c1ccc(Cl)cc1` (centres undefined), for which the outcome was inactive.

On to `NC(=O)c1ccc(C(=O)Nc2cccc(-c3ccc(-c4nc5ccc(C(F)(F)F)cc5[nH]4)cc3)c2)cc1`, for which the outcome was inactive.
